Records with an inconclusive call do not appear. The source made the active and inactive calls. Rule for the calls: active = hit-call score of the fitted dose curve at least 0.9, where 1 is the maximum; inconclusive = response in the unintended direction; inactive = score below 0.9.
Each compound was assayed against Retinoic acid receptor RXR-alpha (Homo sapiens) (UniProt P19793) (assay: OT_NURR1_NURR1RXRa_1440: Odyssey Thera (OT) 24-hour HEK293T Protein Complementation Assay for Nurr1/retinoid X receptor (RXR) (AID 2283386)).
Sequence of Retinoic acid receptor RXR-alpha (Homo sapiens) (P19793 whole entry, looked up, the tested form may be a part): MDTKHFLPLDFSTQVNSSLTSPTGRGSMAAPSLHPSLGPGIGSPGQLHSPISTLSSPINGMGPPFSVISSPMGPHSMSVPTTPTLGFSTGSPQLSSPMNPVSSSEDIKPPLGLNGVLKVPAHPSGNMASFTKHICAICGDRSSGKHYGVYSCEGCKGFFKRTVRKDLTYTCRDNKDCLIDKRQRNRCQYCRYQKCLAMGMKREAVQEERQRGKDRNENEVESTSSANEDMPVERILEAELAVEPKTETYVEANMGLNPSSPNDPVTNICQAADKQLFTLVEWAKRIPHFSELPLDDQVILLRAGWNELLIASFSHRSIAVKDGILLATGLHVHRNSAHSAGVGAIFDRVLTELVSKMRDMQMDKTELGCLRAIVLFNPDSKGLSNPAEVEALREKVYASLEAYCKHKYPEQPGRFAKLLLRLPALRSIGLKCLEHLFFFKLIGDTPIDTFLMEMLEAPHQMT
In short: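 Interaction of Nurr1 with RXRα brings fused reporter fragments together in human HEK293T cells, restoring a functional reporter. Fluorescence intensity is measured 24 h after chemical treatment, and values are analysed in the positive direction against DMSO.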

outcome, inactive:
C#CC(C)(O)CC(C)C (centres undefined), CCCCC(CC)COC(C)=O (centres undefined), COc1ccccc1N=Nc1c(S(=O)(=O)O)cc2cc(S(=O)(=O)O)cc(NC(C)=O)c2c1O, CCCCCCC(C)(C)S, OCC#CCO, C=Cc1ccc(C)cc1, O=P(O)(O)O, CN1C(=O)c2ccccc2C1=O, CC(C)Nc1nc(N)nc(Cl)n1, C=C(C)[C@@H]1CC=C(C)C(=O)C1, CCCCCC(C)=O, ON=C1CCCCC1, C=C[Si]1(C)O[Si](C)(C=C)O[Si](C)(C=C)O[Si](C)(C=C)O1 (centres undefined), O=Cc1ccccc1S(=O)(=O)O, CN1CCOCC1, CCC(=O)O[C@@H]1C[C@H]2CC[C@]1(C)C2(C)C, COC(=O)c1ccc(C)cc1C1=NC(C)(C(C)C)C(=O)N1 (centres undefined) (tested in a mixture with another compound), CCOc1ccccc1O, CN(C)c1cccc(O)c1
